Laboratory results from PubChem BioAssay (NCATS).
Inconclusive results are not listed. Calls of active or inactive are those of the source. The call rests on the fitted dose curve; in most records, active means well fitted curve in the direction sought with a large enough effect; inconclusive means small, poorly fitted or top-dose-only effect, or another doubt; inactive means no such curve, though single readings can be large; an effect the other way counts as inactive or inconclusive.

What was measured:
[1] = qHTS of pediatric cancer cell lines to identify multiple opportunities for drug repurposing: Primary screen for Rh41 cells (AID 1347108); further: nearly all actives have a fitted effect of over 70% in size
How it was run: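 CRCs from 8- or 11-point titrations (lowest final 0.59 nM NPC, 0.78 nM MIPE). Cell viability: CellTiter-Glo after 48 h incubation, 15 min room-temperature development, luminescence imaging.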

[2] = qHTS of pediatric cancer cell lines to identify multiple opportunities for drug repurposing: Confirmatory screen for NB1643 cells (AID 1347109); further: nearly all actives have a fitted effect of over 45% in size
How it was run: (§1)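 Cells (500-1,000/well) rested 5 h, then received compounds for 48 h; metabolically active cells were measured by CellTiter-Glo luminescence. Final concentrations spanned up to 46 µM (MIPE, 11-point) or 0.59 nM-46 µM (NPC, 8-point) in primary screens, 11-point in follow-ups.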

[3] = qHTS of pediatric cancer cell lines to identify multiple opportunities for drug repurposing: Confirmatory screen for A673 cells (AID 1347110);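 further: cells exposed to compound for 48 h before the viability read; nearly all actives have a fitted effect of over 65% in size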
How it was run: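 A673 cells seeded at 500-1,000 cells/well, rested 5 h, then dosed; primary MIPE 11-point (0.78 nM to 46 µM), NPC (0.59 nM to 46 µM); confirmatory 11-point. CellTiter-Glo luminescence after 48 h.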

[4] = qHTS of pediatric cancer cell lines to identify multiple opportunities for drug repurposing: Confirmatory screen for SK-N-MC cells (AID 1347111);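 further: cells exposed to compound for 48 h before the readout; nearly all actives have a fitted effect of over 70% in size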
How it was run: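 Seed 500-1,000 cells/well; rest 5 h at 37 degrees C. Pin-transfer compounds, 11-point titration. Incubate 48 h. Add CellTiter-Glo, 15 min RT, read luminescence.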

[5] = qHTS of pediatric cancer cell lines to identify multiple opportunities for drug repurposing: Confirmatory screen for LAN-5 cells (AID 1347113); further: nearly all actives have a fitted effect of over 65% in size
How it was run: as §1

[6] = qHTS of pediatric cancer cell lines to identify multiple opportunities for drug repurposing: Confirmatory screen for BT-12 cells (AID 1347112);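 further: viability read after 48 h of compound exposure; nearly all actives have a fitted effect of over 55% in size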
How it was run: as §1

[7] = qHTS of pediatric cancer cell lines to identify multiple opportunities for drug repurposing: Confirmatory screen for NB-EBc1 cells (AID 1347115);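 further: cells exposed to compound for 48 h before the viability read; nearly all actives have a fitted effect of over 45% in size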
How it was run: as §1

[8] = qHTS of pediatric cancer cell lines to identify multiple opportunities for drug repurposing: Confirmatory screen for SJ-GBM2 cells (AID 1347116); further: nearly all actives have a fitted effect of over 60% in size
How it was run: (§2)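 Viability measured as metabolically active cells via CellTiter-Glo luminescence following 48 hours of compound exposure, 11-point dilutions in confirmatory testing. 500-1,000 cells/well plated 5 hours before dosing; controls were DMSO and 2.3 µM bortezomib.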

[9] = qHTS of pediatric cancer cell lines to identify multiple opportunities for drug repurposing: Confirmatory screen for DAOY cells (AID 1347114); further: nearly all actives have a fitted effect of over 65% in size
How it was run: as §2
Potency means the concentration at half of the fitted maximal effect.

SMILES | Potency [1] | Potency [2] | Potency [3] | Potency [4] | Potency [5] | Potency [6] | Potency [7] | Potency [8] | Potency [9]
Cc1nc(N)ncc1-c1nc(N2CCOCC2)c2sc(C(C)(C)O)cc2n1 | 1870 nM (active) | 1650 nM (active) | 2330 nM (active) | 293 nM (active) | 1470 nM (active) |  |  |  | 
COc1cc2nccc(Oc3ccc(NC(=O)C4(C(=O)Nc5ccc(F)cc5)CC4)cc3)c2cc1OC | 9350 nM (active) | inactive | 18500 nM (active) |  |  | inactive | inactive | 1650 nM (active) | 
COc1cc(=C2C=c3ccccc3=N2)[nH]c1=Cc1[nH]c(C)cc1C | 5900 nM (active) | 14700 nM (active) | 2190 nM (active) | 11700 nM (active) | 10400 nM (active) | 26100 nM (active) |  | 43700 nM (active) | 
COc1c(OCCCN2CCOCC2)ccc2c3n(c(=NC(=O)c4cnc(N)nc4)nc12)CCN3 | 102 nM (active) | 2290 nM (active) |  | 1020 nM (active) | 644 nM (active) | inactive | 2570 nM (active) | 2040 nM (active) | inactive
O=C(Nc1cc(C(F)(F)F)cc(C(F)(F)F)c1)c1cc(Cl)ccc1O | 2350 nM (active) | 1650 nM (active) | 3290 nM (active) | 3690 nM (active) | 2610 nM (active) | 3690 nM (active) | 2930 nM (active) |  | 
CC(C)[C@H](C(=O)Nc1ccc(C(=O)NO)cc1)c1ccccc1 | 1180 nM (active) | 585 nM (active) | 1040 nM (active) | 465 nM (active) | 827 nM (active) | 9270 nM (active) | 928 nM (active) | 1470 nM (active) | 2330 nM (active)
CC(C)=CCCC(C)=CCCC(C)=CCSc1ccccc1C(=O)O | 4690 nM (active) |  |  |  |  |  |  |  | 
CN1CC[C@@H](c2c(O)cc(O)c3c(=O)cc(-c4ccccc4Cl)oc23)[C@@H](O)C1 | 296 nM (active) | 261 nM (active) | 522 nM (active) | 414 nM (active) | 465 nM (active) | 737 nM (active) | inactive | 369 nM (active) | 465 nM (active)
CNC(=O)CN1CCC(Oc2cc3c(Nc4cccc(Cl)c4F)ncnc3cc2OC)CC1 | 46.9 nM (active) | 1040 nM (active) | inactive | 1470 nM (active) | 1170 nM (active) | inactive | 4650 nM (active) |  | inactive
CNC(=O)c1ccccc1Nc1nc(Nc2ccc(N3CCOCC3)cc2OC)ncc1Cl | 935 nM (active) | 369 nM (active) | 1040 nM (active) | 737 nM (active) | 414 nM (active) |  | 8270 nM (active) | 9270 nM (active) | 
